According to publication PMC4336329 (PLoS ONE, 2015):
Hit rate of the full screen: of about 310,000 compounds, about 14,000 (4.5%) showed an effect of 50% or more. Effects have a minus sign here. The list comes from a sample in which strong results are over-represented; it also holds similar structures and randomly drawn compounds.

What follows are compounds tested against human ether-à-go-go-related gene (hERG) potassium channel (human, UniProt Q12809) (assay: primary screen, population patch clamp on CHO cells stably expressing hERG; higher = less effect of the substance).
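Also: peak tail current of the secondary pulse compared with the same well before compound.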

Chain of human ether-à-go-go-related gene (hERG) potassium channel (Q12809 whole entry, looked up): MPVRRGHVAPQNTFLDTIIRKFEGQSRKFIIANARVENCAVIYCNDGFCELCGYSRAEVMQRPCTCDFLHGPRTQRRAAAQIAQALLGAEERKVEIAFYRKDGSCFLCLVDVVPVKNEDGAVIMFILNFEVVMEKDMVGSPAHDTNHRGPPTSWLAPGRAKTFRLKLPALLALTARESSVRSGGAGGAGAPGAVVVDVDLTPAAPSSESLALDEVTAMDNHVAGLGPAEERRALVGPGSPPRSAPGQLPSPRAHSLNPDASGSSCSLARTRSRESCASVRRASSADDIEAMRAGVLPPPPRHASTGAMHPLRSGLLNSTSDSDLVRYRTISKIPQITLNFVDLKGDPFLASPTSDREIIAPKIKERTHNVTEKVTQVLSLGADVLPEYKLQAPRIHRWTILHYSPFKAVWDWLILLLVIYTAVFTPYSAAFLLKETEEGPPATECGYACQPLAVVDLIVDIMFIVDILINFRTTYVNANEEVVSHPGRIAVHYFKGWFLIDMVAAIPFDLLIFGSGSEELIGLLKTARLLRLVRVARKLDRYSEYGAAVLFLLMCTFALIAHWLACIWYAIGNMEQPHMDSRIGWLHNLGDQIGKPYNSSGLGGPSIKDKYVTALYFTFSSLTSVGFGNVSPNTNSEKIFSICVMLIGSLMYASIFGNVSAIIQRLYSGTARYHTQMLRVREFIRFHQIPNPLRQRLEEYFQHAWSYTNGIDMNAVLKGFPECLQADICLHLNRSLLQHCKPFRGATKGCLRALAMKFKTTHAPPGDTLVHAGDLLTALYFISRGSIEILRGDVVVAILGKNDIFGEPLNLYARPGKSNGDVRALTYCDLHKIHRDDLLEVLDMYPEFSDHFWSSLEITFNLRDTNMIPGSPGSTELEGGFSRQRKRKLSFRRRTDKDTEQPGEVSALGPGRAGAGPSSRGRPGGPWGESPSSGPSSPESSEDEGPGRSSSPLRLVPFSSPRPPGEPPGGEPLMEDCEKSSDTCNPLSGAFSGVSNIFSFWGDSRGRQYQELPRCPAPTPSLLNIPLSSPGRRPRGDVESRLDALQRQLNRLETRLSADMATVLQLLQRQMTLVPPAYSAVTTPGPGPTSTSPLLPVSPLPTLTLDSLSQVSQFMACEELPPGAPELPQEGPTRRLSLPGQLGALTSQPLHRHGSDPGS

Row | Structure (SMILES) | hERG current change (%, negative = inhibition) at 10uM [%]
1 | Clc1ccc(OCc2nc(-c3ccccn3)n[nH]2)cc1 | -55.6
2 | O=C(O)/C=C/C(=O)N1CCN(c2ccccc2F)CC1 | 7.85
3 | Fc1cccc(Cc2noc(CN3CCSCC3)n2)c1 | 29.1
4 | O=C(CSc1nnc(CN2CCOCC2)n1-c1ccc(Cl)cc1)Nc1ccc2c(c1)OCO2 | -9.87
5 | CCCN(CCC)CCCNC(=O)c1cn(CC)c2ccc(S(=O)(=O)N3CCOCC3)cc2c1=O | 12.8
6 | CCn1c(=O)c2c(nc3n2CCCN3Cc2ccccc2)n(C)c1=O | -18.2
7 | COc1cc(C(C)=O)ccc1OC(=O)c1cc2cccc(OC)c2oc1=O | 2.53
8 | CN(Cc1ccccc1)c1nc2c(c(=O)n(C)c(=O)n2C)n1CCSc1ncccn1 | -13.7
9 | Cn1c(Cl)c(/C=N/OC(=O)c2ccc(Cl)cc2)c2ccccc21 | -5.13
10 | O=C(Nc1ccc(S(=O)(=O)N2CCOCC2)cc1)c1ccc([N+](=O)[O-])o1 | -28.8
11 | CCCCN(CCCC)C(=O)/C=C/c1cccc([N+](=O)[O-])c1 | -68
12 | Cc1nnc(Nc2ccc3c(c2)ncn3C)c2ccccc12 | 0.0649
13 | Cc1cccc(C)c1NC(=O)CN(C)CC(=O)Nc1ccccc1Oc1ccccc1 | 11.3
14 | CN(C)c1nc(Nc2ccccc2)nc(N(C)C)n1 | 8.3
15 | COc1ccccc1C(=O)Nc1ccccc1N1CCN(S(C)(=O)=O)CC1 | -62
16 | CCCCn1c(SCC(N)=O)nnc1-c1ccco1 | 15.3
17 | CCN(CC)CCCN(C(=O)Cn1nnc(-c2ccc(OC)c(OC)c2)n1)C(C(=O)NC(C)(C)C)c1ccc(F)cc1 (stereo not drawn) | -74.5
18 | O=C(O)/C(=C\c1cccc(C(F)(F)F)c1)c1ccc(S(=O)(=O)N2CCCC2)s1 | 5.74
19 | CCOc1cccc(=O)c2c(C)n(CC3CCCO3)c(C)c12 (stereo not drawn) | -2.39
20 | Cc1nn(-c2ccc([N+](=O)[O-])cc2)c(N)c1-c1ccccc1 | -19.1
21 | COc1ccc(NC(=O)CNS(=O)(=O)c2ccc(Cl)cc2)cc1 | 3.79
22 | CC(=O)N1CCN(c2ccc(NC(=O)c3ccc(C(C)(C)C)cc3)cc2)CC1 | 0.16
23 | COc1cccc(CNC(=O)CCC2CCCN(C(=O)c3ccccc3N(C)C)C2)c1 (stereo not drawn) | 0.174

Row | Structure (SMILES) | hERG current change (%, negative = inhibition) at 10uM [%]
24 | Cc1cccc(Nc2ncnc3ccccc23)c1.Cl | -5.93
25 | CCCN(CCC)C(=O)/C=C/c1cccc([N+](=O)[O-])c1 | -34.5
26 | CCN(CC)CCn1c(NS(=O)(=O)c2ccc(Cl)cc2)nc2ccccc21.Cl | -69.8
27 | c1ccc(CN2CCN(C(c3ccccc3)c3nnnn3Cc3ccccc3)CC2)cc1 (stereo not drawn) | -64.7
28 | CC(=O)Nc1ccc(C(=O)CS(=O)(=O)c2ccc(C)cc2)cc1 | -11.5
29 | CN(Cc1cccs1)C(=O)CCCc1c[nH]c2ccccc12 | -1.49
30 | Cc1cc(C)c2c(n1)SCC(=O)N2CC(=O)Nc1cc(F)ccc1F | -7.16
31 | Cc1ccc(-c2c(C)sc3nc(CN4CCN(CC(=O)NC5CC5)CC4)[nH]c(=O)c23)cc1 | -71.5
32 | O=C(NCc1ccccn1)c1ccc(Cl)c(S(=O)(=O)N2CCOCC2)c1 | -4.89
33 | COC(=O)c1nnn(-c2nonc2N)c1CSCCO | 14.6
34 | CCCCCc1ccc(S(=O)(=O)Nc2cc(C)ccn2)cc1 | 8.41
35 | O=C(CN1CCN(c2ccc([N+](=O)[O-])cc2)CC1)Nc1ccccn1 | -77.9
36 | CSc1oc(-c2ccc(F)cc2)nc1S(=O)(=O)c1ccc(F)cc1 | 3.51
37 | CC(=O)c1ccc(NC(=S)N(Cc2ccccc2)C(C)C2CC2)cc1 (stereo not drawn) | 5.51
38 | COC(=O)CN1C(=O)[C@H]2[C@@H](c3ccc(C)o3)N3C(=O)CN(CCO)C(=O)[C@@]3(C)[C@H]2C1=O | -2.13
39 | CCOC(=O)C1(Cc2ccccc2)CCCN(C(=O)c2cn[nH]c2)C1 (stereo not drawn) | 13.4
40 | COc1ccc(Cl)cc1C(=O)C1CCCN(Cc2cnc(N3CCOCC3)s2)C1 (stereo not drawn) | -57.6
41 | Cc1nc(SCC(=O)NCc2ccco2)nc(C)c1C | -6.76
42 | COc1ccc(NC(=O)CN2CCCCCC2)cc1OC | 3.79
43 | Cc1ccc(S(=O)(=O)NCCC(=O)N2CCN(c3cccc(Cl)c3)CC2)cc1C | 4.35
44 | COc1ccc(C2=NN(C(=O)CN3CCOCC3)C(c3nc4ccccc4[nH]3)C2)cc1 (stereo not drawn) | -8.74
45 | Cc1ccc(N(CC(=O)NCc2ccc(F)cc2)C(=O)c2ccco2)cc1C | -10.8
